Results on 35 compounds are retold here after PubChem BioAssay (Tox21).

Results filed as inconclusive are left out. Values without a mark were called inactive. Unless noted, calls follow the shape of the full dose curve.
% is scaled to controls: 0 for no effect and ±100 for the full control effect.

Chain of Beta-2 adrenergic receptor (Homo sapiens) (P07550 whole entry, looked up): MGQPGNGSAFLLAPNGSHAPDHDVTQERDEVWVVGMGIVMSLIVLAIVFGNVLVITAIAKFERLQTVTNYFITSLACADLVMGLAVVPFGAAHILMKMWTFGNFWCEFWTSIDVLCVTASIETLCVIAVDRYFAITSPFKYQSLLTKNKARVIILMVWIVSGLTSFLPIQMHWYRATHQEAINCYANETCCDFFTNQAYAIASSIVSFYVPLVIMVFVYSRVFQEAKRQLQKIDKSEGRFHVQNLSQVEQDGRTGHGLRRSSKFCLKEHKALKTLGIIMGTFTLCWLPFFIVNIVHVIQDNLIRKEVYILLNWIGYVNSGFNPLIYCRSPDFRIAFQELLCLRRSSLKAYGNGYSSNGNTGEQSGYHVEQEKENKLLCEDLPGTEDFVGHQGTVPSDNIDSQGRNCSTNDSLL

System in one assay: not listed separately
In words: cAMP Responsive Elements (CRE) small molecule agonists, cell-based qHTS assay (AID 1963590). Conditions: CRE-bla HEK293T, beta-lactamase FRET ratio, 3 h; series mostly up to 92.4 µM; activation: at the top concentration. The gist of the method: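 CRE-bla HEK 293T cells in DMEM with 10% dialyzed FBS, NEAA, pyruvate and 25 mM HEPES were plated 18 h at 37 C/5% CO2, then exposed to compounds in DMSO for 3 h before LiveBLAzer B/G FRET substrate addition.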
In the case of `C=CC(=O)OCC`, the “activation” value was 0.841%.
Same read-out and setting: then `O=C(CBr)Nc1ccc(Cl)cc1C(=O)c1ccccc1F`, with 4.99% [at 42.5 µM].
Same read-out and setting: then `CC1=NNC(=O)N(/N=C/c2cccnc2)C1`, with 0.49%.
On to `[O-][Cl+3]([O-])([O-])O`, for which the “activation” value was -0.369%.
`CCn1cc[n+](C)c1` (tested in a mixture with another compound): the “activation” value was -0.838%.
The same measure, in the same setting: the value for `CSC(C)(C)/C=N/O` was 0.889%; that for `C=CCC1(C(C)CC)C(=O)NC(=O)NC1=O` (stereo not drawn) was -2.22% [at 42.5 µM].
Regarding `CCOP(=O)(SC(C)CC)N1CCSC1=O` (stereo not drawn), the “activation” value was 2.86%.
In the case of `CCNP(=S)(OC)O/C(C)=C/C(=O)OC(C)C` (stereo not drawn), the “activation” value is 5.15%.
On to `COP(=O)(OC)O/C(C)=C/C(=O)N(C)C`, for which the “activation” value was 0.869%.
Still for that read-out and setting: then `CN1C2CCC(C)(C)C1CC(OC(=O)C(O)(c1cccs1)c1cccs1)C2` (stereo not drawn), with 5.75% [at 42.5 µM]; and `O=C1OC(=O)C2C1C1(Cl)C(Cl)=C(Cl)C2(Cl)C1(Cl)Cl` (stereo not drawn), with 0.547%; and `NNCc1ccccc1`, with -2.57%.
On the same count and under the same terms, then `ClC(Br)Br`, with 0.388%; and `C#CC(C)(C)O`, with 0.0409%; and `CNC(=O)O/N=C(\C)C(C)S(C)(=O)=O` (stereo not drawn), with -0.297% [at 872 µM].
Same read-out and setting: the value for `CCC1(c2ccccc2)C(=O)N(COC)C(=O)N(COC)C1=O` was -0.155% [at 42.5 µM].
Consider `CCS(=O)(=O)CCSP(=O)(OC)OC`, for which the “activation” value was -0.693%.
For `c1cc[n+]2c(c1)-c1cccc[n+]1CC2`, the “activation” value is 0.0585% [at 42.5 µM].
Still for that read-out and setting: then `O=C(NC(O)C(Cl)(Cl)Cl)NC(O)C(Cl)(Cl)Cl` (stereo not drawn), with 1.47% [at 42.5 µM]; and `CNC(=O)Oc1cccc(N=CN(C)C)c1`, with -0.994%; and `ClCc1ccccc1Cl`, with 1.07%.
The same measure, in the same setting: then `CCOP(=S)(OCC)Oc1nc(Cl)n(C(C)C)n1`, with 0.69%.
The same measure, in the same setting: the value for `CCOP(=S)(OCC)Oc1ccc(Cl)cc1Cl` was 0.622%.
For the compound `CC(C)O.CC(C)O.OCCN(CCO)CCO.OCCN(CCO)CCO.[Ti]`, the “activation” value was 0.592%.
In the case of `CNC(=O)O/N=C(/CSC)C(C)(C)C`, the “activation” value is 0.0132%.
The same measure, in the same setting: then `C/C=C/C=O`, with 0.285%.
Consider `CNC(=O)Oc1ccccc1C(C)C`, for which the “activation” value was 0.0828%.

System in a further assay: not listed separately
Briefly: cAMP Responsive Elements (CRE) small molecule antagonists, cell-based qHTS assay (AID 1963591; active = well fitted inhibition curve with a large enough effect in the signal ratio in the repeat runs, not every such curve was filed as active; the % refers to the signal ratio). Conditions: CRE-bla HEK293T, beta-lactamase FRET ratio; series mostly up to 92.4 µM; activity change, negative = inhibition: at the top concentration. Put shortly: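 CRE-bla HEK293T cells were plated 18 h at 37 °C/5% CO2, pinned with compound in DMSO, then stimulated with NKH477 at 0.25 uM final for 3 h. LiveBLAzer B/G FRET substrate was added and plates incubated 2 h at room temperature.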
On the technique in general: In qHTS, concentration-response curves come from the screen itself.
For `C=CC(=O)OCC`, the “activity change, negative = inhibition” value is 0.0243%.
On the same count and under the same terms, the value for `CC1=NNC(=O)N(/N=C/c2cccnc2)C1` was 11.3%; that for `[O-][Cl+3]([O-])([O-])O` was -0.387%.
On the same count and under the same terms, the value for `CCn1cc[n+](C)c1` (tested in a mixture with another compound) was -1.26%.
Regarding `CSC(C)(C)/C=N/O`, the “activity change, negative = inhibition” value was 0.23%.
Still for that read-out and setting: the value for `C=CCC1(C(C)CC)C(=O)NC(=O)NC1=O` (stereo not drawn) was -0.537% [at 42.4 µM]; that for `CCOP(=O)(SC(C)CC)N1CCSC1=O` (stereo not drawn) was -14.6%.
Still for that read-out and setting: the value for `CCNP(=S)(OC)O/C(C)=C/C(=O)OC(C)C` (stereo not drawn) was 18%.
Still for that read-out and setting: the value for `CN1C2CCC(C)(C)C1CC(OC(=O)C(O)(c1cccs1)c1cccs1)C2` (stereo not drawn) was 19.7% [at 42.4 µM]; that for `O=C1OC(=O)C2C1C1(Cl)C(Cl)=C(Cl)C2(Cl)C1(Cl)Cl` (stereo not drawn) was -2.99%.
Consider `C[C@H](CN1CCOCC1)C(C(=O)N1CCCC1)(c1ccccc1)c1ccccc1`, for which the “activity change, negative = inhibition” value was 0.316%.
Consider `NNCc1ccccc1`, for which the “activity change, negative = inhibition” value is -1.46%.
As for `ClC(Br)Br`, the “activity change, negative = inhibition” value was -8.15%.
On the same count and under the same terms, the value for `C#CC(C)(C)O` was -0.144%; that for `CNC(=O)O/N=C(\C)C(C)S(C)(=O)=O` (stereo not drawn) was -9.99% [at 872 µM]; that for `CCC1(c2ccccc2)C(=O)N(COC)C(=O)N(COC)C1=O` was 0.157% [at 42.4 µM].
Same read-out and setting: then `c1cc[n+]2c(c1)-c1cccc[n+]1CC2`, with 1.87% [at 42.4 µM]; and `O=C(NC(O)C(Cl)(Cl)Cl)NC(O)C(Cl)(Cl)Cl` (stereo not drawn), with -5.64% [at 42.4 µM]; and `CNC(=O)Oc1cccc(N=CN(C)C)c1`, with 13.2%.
`ClCc1ccccc1Cl`: the “activity change, negative = inhibition” value was 9.87%.
On the same count and under the same terms, the value for `CCOP(=S)(OCC)Oc1nc(Cl)n(C(C)C)n1` was 9.14%.
The same measure, in the same setting: then `CC(C)O.CC(C)O.OCCN(CCO)CCO.OCCN(CCO)CCO.[Ti]`, with 3.47%; and `CNC(=O)O/N=C(/CSC)C(C)(C)C`, with 2.81%.
Still for that read-out and setting: the value for `C/C=C/C=O` was 1.96%.
Take `CNC(=O)Oc1ccccc1C(C)C`: the “activity change, negative = inhibition” value is -8.71%.

In a further assay the target is Beta-2 adrenergic receptor (Homo sapiens) (UniProt P07550). Briefly: Adrenergic beta2 receptor (ADRB2) small molecule antagonists, cell-based qHTS assay (AID 1963592). Also: nearly all actives have a fitted effect of over 50% in size. Conditions: CHO-ADRB2 cells, isoproterenol-stimulated cAMP HTRF ratio, 0.5 h; series mostly up to 92.4 µM; activity change, negative = inhibition: at the top concentration. Put shortly:
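Cells (CHO, stable ADRB2 overexpression) incubated 18-20hr at 37C; compounds added from DMSO; agonist mix (1nM isoproterenol, 100uM IBMX, 25uM Ro-20-1724) added; 0.5hr RT; d2-cAMP and anti-cAMP-cryptate added; 1hr RT; 665/615 nm read.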
On to `N#Cc1sc2c(=O)c3ccccc3c(=O)c=2sc1C#N`, for which the “activity change, negative = inhibition” value was 3.92%.
Still for that read-out and setting: the value for `C=CC(=O)OCC` was -9.14%; that for `Cc1c(Cl)c(=O)oc2cc(OP(=O)(OCCCl)OCCCl)ccc12` was -2.9% [at 42.5 µM]; that for `O=C(CBr)Nc1ccc(Cl)cc1C(=O)c1ccccc1F` was -13.7% [at 42.5 µM].
The same measure, in the same setting: then `CC1=NNC(=O)N(/N=C/c2cccnc2)C1`, with 2.23%; and `[O-][Cl+3]([O-])([O-])O`, with 2.14%.
The same measure, in the same setting: then `CCn1cc[n+](C)c1` (tested in a mixture with another compound), with -3.35%; and `CCOC(=O)C(Cl)Cc1cc(-n2nc(C)n(C(F)F)c2=O)c(F)cc1Cl` (stereo not drawn), with -28.5%.
For `CSC(C)(C)/C=N/O`, the “activity change, negative = inhibition” value was 1.83%.
As to `C=CCC1(C(C)CC)C(=O)NC(=O)NC1=O` (stereo not drawn), the “activity change, negative = inhibition” value is 5.2% [at 42.5 µM].
On to `CCOP(=O)(SC(C)CC)N1CCSC1=O` (stereo not drawn), for which the “activity change, negative = inhibition” value was -9.47%.
Still for that read-out and setting: the value for `CCOP(=S)(OCC)Oc1cc(-c2ccccc2)on1` was 0.699%; that for `CCNP(=S)(OC)O/C(C)=C/C(=O)OC(C)C` (stereo not drawn) was 0.477%.
Still for that read-out and setting: the value for `COP(=O)(OC)O/C(C)=C/C(=O)N(C)C` was -0.989%; that for `CN1C2CCC(C)(C)C1CC(OC(=O)C(O)(c1cccs1)c1cccs1)C2` (stereo not drawn) was 7.05% [at 42.5 µM]; that for `O=C1OC(=O)C2C1C1(Cl)C(Cl)=C(Cl)C2(Cl)C1(Cl)Cl` (stereo not drawn) was -10.6%.
Same read-out and setting: the value for `C[C@H](CN1CCOCC1)C(C(=O)N1CCCC1)(c1ccccc1)c1ccccc1` was -2.52%; that for `NNCc1ccccc1` was -7.45%; that for `ClC(Br)Br` was 6.71%.
Take `C#CC(C)(C)O`: the “activity change, negative = inhibition” value was -6.36%.
Same read-out and setting: the value for `CCN1CCC2(CC1)COc1cc3c(cc12)N(C(=O)c1ccc(-c2ccc(-c4nnc(C)o4)cc2C)cc1)CC3` was 1.92%; that for `CNC(=O)O/N=C(\C)C(C)S(C)(=O)=O` (stereo not drawn) was -2.15% [at 872 µM]; that for `CCOC(=O)c1cn2nc(OP(=S)(OCC)OCC)cc2nc1C` was 1.72%.
Still for that read-out and setting: the value for `CCC1(c2ccccc2)C(=O)N(COC)C(=O)N(COC)C1=O` was 5.43% [at 42.5 µM]; that for `CCS(=O)(=O)CCSP(=O)(OC)OC` was 4.35%; that for `c1cc[n+]2c(c1)-c1cccc[n+]1CC2` was -6.26% [at 42.5 µM].
On the same count and under the same terms, then `O=C(NC(O)C(Cl)(Cl)Cl)NC(O)C(Cl)(Cl)Cl` (stereo not drawn), with 8.84% [at 42.5 µM].
Regarding `CNC(=O)Oc1cccc(N=CN(C)C)c1`, the “activity change, negative = inhibition” value was 0.795%.
The same measure, in the same setting: then `ClCc1ccccc1Cl`, with 2.98%; and `CCOP(=S)(OCC)Oc1nc(Cl)n(C(C)C)n1`, with 4.67%.
Still for that read-out and setting: the value for `CCOP(=S)(OCC)Oc1ccc(Cl)cc1Cl` was -1.73%; that for `CC(C)O.CC(C)O.OCCN(CCO)CCO.OCCN(CCO)CCO.[Ti]` was 0.673%.
The same measure, in the same setting: then `CNC(=O)O/N=C(/CSC)C(C)(C)C`, with -0.573%; and `C/C=C/C=O`, with 1.93%.
For `CNC(=O)Oc1ccccc1C(C)C`, the “activity change, negative = inhibition” value is 3.88%.
